A number with no mark means an inactive call. Active and inactive are the calls of the source.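 How the source made its calls: active means IC50 below 10 µM at human M5 in a calcium flux test, acting as a negative modulator; inactive means the rest.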

The target in this assay is Muscarinic acetylcholine receptor M5 (Homo sapiens) (UniProt P08912). As to the kind of experiment: inhibition of ACh-evoked M5 calcium signal – cell-based, single concentration, human M5 (AID 743025). To be noted: CHO-K1 hM5, ACh EC80 calcium flux, Fluo-4; at 10 µM; active compounds read low. (In general: Calcium assays in cells follow changes in intracellular calcium, usually with a dye or a luminescent sensor.)
Muscarinic acetylcholine receptor M5 (Homo sapiens), sequence (P08912 whole entry, looked up): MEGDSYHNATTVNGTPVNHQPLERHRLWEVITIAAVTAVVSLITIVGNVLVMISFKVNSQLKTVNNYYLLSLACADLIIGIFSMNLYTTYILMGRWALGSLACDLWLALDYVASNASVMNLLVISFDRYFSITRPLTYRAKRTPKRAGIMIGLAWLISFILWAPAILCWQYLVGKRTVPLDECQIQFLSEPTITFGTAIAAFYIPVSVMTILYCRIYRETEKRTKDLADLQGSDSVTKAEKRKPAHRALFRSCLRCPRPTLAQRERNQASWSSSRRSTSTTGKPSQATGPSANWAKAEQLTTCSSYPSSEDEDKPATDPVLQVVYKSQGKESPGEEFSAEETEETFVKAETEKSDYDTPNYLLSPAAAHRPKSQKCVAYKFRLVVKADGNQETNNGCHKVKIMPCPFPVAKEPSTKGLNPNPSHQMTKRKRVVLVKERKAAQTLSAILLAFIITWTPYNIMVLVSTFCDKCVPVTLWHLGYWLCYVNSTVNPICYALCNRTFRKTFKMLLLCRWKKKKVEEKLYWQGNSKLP
For the compound `N#CC1(c2ccccc2)CCCN1C(=O)c1ccccc1` (stereo not given), the activity remaining was 84.8%.

Turning to `O=C(c1ccc(C(F)(F)F)cc1)N1CCCN2C(=O)c3ccccc3C12c1ccc(Cl)cc1` (stereo not given), the activity remaining is 75.7%.

As to `O=C(c1ccc(F)c(F)c1)N1CCN2C(=O)c3ccccc3C12c1ccccc1` (stereo not given), the activity remaining was 0.88% (active).

Regarding `Cc1ccc(C23c4ccccc4C(=O)N2CCN3C(=O)c2cc(F)cc(F)c2)cc1` (stereo not given), the activity remaining was 2.43% (active).

As for `Cc1ccc(C23c4ccccc4C(=O)N2CCN3C(=O)c2ccc(OC(F)(F)F)cc2)cc1` (stereo not given), the activity remaining was 6.55% (active).

`O=C(c1ccccc1)N1CCN2C(=O)c3ccccc3C12c1ccc(F)cc1` (stereo not given): the activity remaining is 67.6% (active).

With `O=C(c1ccccn1)N1CCN2C(=O)c3ccccc3C12c1ccc(Cl)cc1` (stereo not given), the activity remaining was 88.9%.

`O=C(c1ccc(OC(F)(F)F)cc1)N1CCN2C(=O)c3ccccc3C12c1ccccc1` (stereo not given): the activity remaining is 1.8% (active).

For the compound `Cc1ccc(C23NCCN2C(=O)c2ccccc23)cc1` (stereo not given), the activity remaining was 77.4%.

As to `COc1ccc(C23NCCN2C(=O)c2ccccc23)cc1` (stereo not given), the activity remaining was 72.7%.

As for `CSc1ccc(C23c4ccccc4C(=O)N2CCN3C(=O)c2ccc(F)c(F)c2)cc1` (stereo not given), the activity remaining was 14.6% (active).

In the case of `O=C(c1ccc(OCc2ccccc2)cc1)N1CCN2C(=O)c3ccccc3C12c1ccccc1` (stereo not given), the activity remaining is 75.1%.

Turning to `O=C(c1ccc(SC(F)(F)F)cc1)N1CCN2C(=O)c3ccccc3C12c1ccccc1` (stereo not given), the activity remaining was 1.05% (active).

As to `O=C1c2ccccc2C2(c3ccccc3)N1CCN2C(=O)c1c(F)cccc1F` (stereo not given), the activity remaining was 84%.

As to `O=C(c1cc(Cl)cc(Cl)c1)N1CCCN2C(=O)c3ccccc3C12c1ccccc1` (stereo not given), the activity remaining was 51.9% (active).
